# Laboratory results as given in PubChem BioAssay (NCI).
# Several values for one entry are separate records, joined by “and”; a condition that tells them apart may be missing. Equal entries are not always repeated. Compounds without any hit were thinned out: in the full panel of roughly 79,000, 15% have a hit. A structure can be active in one record and inactive in another. Activity calls are given as the source filed them. Rule as the data show it: active = growth inhibition above about 70%; inactive = the rest.
# Experiment: NCI Yeast Anticancer Drug Screen. Data for the bub3 strain (AID 167)
# Conditions: S. cerevisiae bub3 mutant strain, stronger effect = higher value
# Method: Growth inhibition of yeast strains with defined genetic alterations is measured as a screen for potential anti-cancer activity. Selected strains with alterations in DNA damage repair or cell cycle control were exposed to compounds and growth inhibition was measured relative to vehicle treated controls. The strain used in this assay is bub3
# [1] = at 5.0 µM (retest, dose inferred, filed as 0.5)
# [2] = at 50.0 µM (retest, dose inferred, filed as 5.0)
compound,measurement,setting,value
Cc1c([N+](=O)[O-])oc2ccc3ccccc3c12,growth inhibition,at 1.2 µM,-11% (inactive)
same,growth inhibition,at 3.7 µM,-17% (inactive)
same,growth inhibition,[1],-66% (inactive)
same,growth inhibition,at 11.0 µM,-11% (inactive)
same,growth inhibition,at 33.0 µM,-18% (inactive)
same,growth inhibition,[2],-11% (inactive)
same,growth inhibition,at 50.0 µM,12.4% (inactive)
same,growth inhibition,at 100.0 µM,0% (inactive)
C[CH2][Sn]([CH2]C)([O]C(C)=O)[O][Sn]([CH2]C)([CH2]C)[O]C(C)=O,growth inhibition,[1],21% (inactive)
same,growth inhibition,[2],78% (active)
same,growth inhibition,at 50.0 µM,84.3% (active)
O=c1oc2ccccc2c(O)c1C(c1ccc(OCc2ccccc2)cc1)c1c(O)c2ccccc2oc1=O,growth inhibition,[1],7% (inactive)
same,growth inhibition,[2],95% (active)
same,growth inhibition,at 50.0 µM,60.2% (inactive)
CCCN1CN(c2ccccc2)C2(CCN(CCCC(=O)c3ccc(F)cc3)CC2)C1=O,growth inhibition,[1],4% (inactive)
same,growth inhibition,[2],35% (inactive)
same,growth inhibition,at 50.0 µM,38.9% (inactive)
CC(=O)[O][Hg][c]1c(C)c(C)c(C)c(C)c1C,growth inhibition,[1],98% (active)
same,growth inhibition,[2],97% (active)
same,growth inhibition,at 50.0 µM,88.5% (active)
CC(CCS(C)(=O)=O)([N+](=O)[O-])[N+](=O)[O-],growth inhibition,[1],27% (inactive)
same,growth inhibition,[2],99% (active)
same,growth inhibition,at 50.0 µM,99% (active)
CN1CC(C(=O)NC2(C)OC3(O)C4CCCN4C(=O)C(Cc4ccccc4)N3C2=O)C=C2c3cccc4[nH]cc(c34)CC21 (stereo unspecified),growth inhibition,[1],-24% (inactive) and 2% (inactive)
same,growth inhibition,[2],4% (inactive) and 30% (inactive)
same,growth inhibition,at 50.0 µM,8.25% (inactive) and 57% (inactive)
CC(C)=[CH][Sb]([Br])([CH]=C(C)C)([CH]=C(C)C)[c]1ccccc1,growth inhibition,[1],-3% (inactive)
same,growth inhibition,[2],22% (inactive)
same,growth inhibition,at 50.0 µM,64.9% (inactive)
C[CH2][Sn]([Cl])([CH2]C)[O][Sn]([Cl])([CH2]C)[CH2]C,growth inhibition,[1],6% (inactive)
same,growth inhibition,[2],88% (active)
same,growth inhibition,at 50.0 µM,96.7% (active)
CCCCCCCCCCCCN1CC1,growth inhibition,[1],1% (inactive)
same,growth inhibition,[2],44% (inactive)
same,growth inhibition,at 50.0 µM,82% (active)
COC1(OC)C(Cl)=C(Cl)C(Cl)=C1Cl,growth inhibition,[1],2% (inactive)
same,growth inhibition,[2],89% (active)
same,growth inhibition,at 50.0 µM,58.8% (inactive)
O=S(=O)(CCl)C(Cl)(Cl)Cl,growth inhibition,[1],36% (inactive) and 1% (inactive)
same,growth inhibition,[2],80% (active) and 56% (inactive)
same,growth inhibition,at 50.0 µM,92.7% (active) and 67.8% (inactive)
